From PubChem BioAssay AID1220 (Sanford-Burnham Center for Chemical Genomics, 2008) come the findings set out here.

The inhibition is the drop in the measured response relative to a control, in per cent.

The whole screen tested about 190,000 compounds, of which about 1,300 (0.68%) were called active. For the sample, actives were picked, then their nearest neighbours and some compounds at random. Unmarked numbers belong to inactive results. No stated cut-off is given here; in the data, active means inhibition above about 50%; inactive means the rest.

Mannose-6-phosphate isomerase (Homo sapiens), sequence (P34949 whole entry, looked up): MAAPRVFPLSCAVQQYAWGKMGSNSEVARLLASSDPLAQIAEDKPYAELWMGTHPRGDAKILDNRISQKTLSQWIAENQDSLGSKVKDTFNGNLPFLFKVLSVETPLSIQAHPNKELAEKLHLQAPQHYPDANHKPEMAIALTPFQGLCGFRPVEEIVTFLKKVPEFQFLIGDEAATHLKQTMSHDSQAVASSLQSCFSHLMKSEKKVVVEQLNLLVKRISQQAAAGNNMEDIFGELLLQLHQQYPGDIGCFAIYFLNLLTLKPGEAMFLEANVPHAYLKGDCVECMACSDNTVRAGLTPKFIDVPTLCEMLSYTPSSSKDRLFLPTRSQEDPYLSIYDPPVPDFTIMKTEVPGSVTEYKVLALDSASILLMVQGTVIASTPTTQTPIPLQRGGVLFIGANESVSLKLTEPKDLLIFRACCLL

This test concerns the target Mannose-6-phosphate isomerase (Homo sapiens) (UniProt P34949). As to the kind of experiment: MPI inhibition at elevated mannose 6-phosphate – biochemical, fluorescence intensity, high mannose 6-phosphate, primary screen (AID 1220). Conditions: recombinant PMI enzyme, coupled fluorescence intensity; at 20 µM; hits give high values.
For the compound `CC1=CCC2COC(c3ccc[n+](Cc4ccccc4)c3)C1C2` (stereo not given), the inhibition is 43.6%.
For `COC(=O)C1C(c2ccc(N(C)C)cc2)C(C(=O)OC)S(=O)(=O)CS1(=O)=O` (stereo not given), the inhibition was 15%.
With `CCOC(=O)CSc1[nH]c2cc(OC)ccc2c1[N+](=O)[O-]`, the inhibition is 9.3%.
Take `CC1(C)CC(=O)c2cnc3c(C#N)cnn3c2C1`: the inhibition is 6.6%.
In the case of `COC(=O)c1ccccc1OCCOCCOc1cccc2ccc(C)nc12` it was 45%.
As for `O=S(=O)(Nc1ccc(N2CCCCC2)cc1)c1ccccc1`, the inhibition was 0.6%.
As to `CCOC(=O)C1CCN(c2c(NCc3ccc(C(=O)N(C)Cc4ccccc4)cc3)c(=O)c2=O)CC1`, the inhibition is -6.2%.
The result for `CC1=CC(C)(C)Nc2cc(C)c(C)cc21` reads 56.3% (active); that for `CCOc1ccc(N(CC(=O)N2CCCC2)S(=O)(=O)c2c(C)noc2C)cc1`, 0.9%.
Regarding `O=C(N/N=C/c1c[nH]c2ccccc12)c1ccn(Cc2ccc(Cl)cc2)n1`, the inhibition is 1.6%.
Regarding `c1cc2[nH]snc2c2nc(C3CC3)nc12`, the inhibition was 54.2% (active).
The result for `CC1(C)C(=O)N(OCc2ccccc2)C(C)(C)C(=O)N1OCc1ccccc1` reads -1.9%.
As to `CCCC(=O)OCCNc1cc(Sc2nccn2C)c2nonc2c1[N+](=O)[O-]`, the inhibition was 30.4%.
In the case of `O=C(c1cccc2cccc(O)c12)N1CCCCC1` it was 63.7% (active); in that of `Cc1cc(=O)oc(C)c1C(=O)OCC(=O)c1ccc(Cl)c(Cl)c1`, 3.4%.
With `Cn1c(NC(=O)C2CCCO2)cc(=O)n(C)c1=O` (stereo not given), the inhibition was 42.3%.
For the compound `CCNC(=O)CC1C(=O)N(CC)C(=S)N1NC(=O)c1cccnc1` (stereo not given), the inhibition was -4.7%.
For the compound `Cn1c(=O)c2c(-c3ccc(C(C)(C)C)cc3)n(N3CCOCC3)cc2n(C)c1=O`, the inhibition is -3.7%.
Take `C=CCOc1c(Cl)cc(CNc2ccc(N(C)C)cc2)cc1OC`: the inhibition is 54% (active).
In the case of `CCc1ccc(S(=O)(=O)Nc2cc(SCC(=O)O)c(O)c3ccccc23)cc1` it was 7.4%; in that of `COc1ccc2nc(N)sc2c1`, -1.6%; in that of `CN(C)C(=S)Nc1ccc2ccccc2c1`, 3.2%.
On to `O=C(NC(=S)Nc1ccc2c(c1)C(=O)c1ccccc1C2=O)c1ccc(F)cc1`, for which the inhibition is -25.8%.
In the case of `CCOC(=O)c1c(-c2cccc([N+](=O)[O-])c2)csc1NC(=O)C1CC1` it was 40.4%.
Turning to `Cc1nc2ccc(NC(=S)N3CCC(C)CC3)cc2nc1C`, the inhibition was 55.4% (active).
In the case of `Cc1noc(C)c1COC(=O)COc1ccc(C#N)cc1` it was -4.4%.
In the case of `COc1ccc(N2CC(NC(=O)Nc3ccccc3)CC2=O)cc1` (stereo not given) it was -16.3%; in that of `Cc1coc2c1c(C)cc1oc(=O)c(Cc3ccccc3)c(C)c12`, -11.6%.
Turning to `O=C(Nc1ccc(N=Nc2ccccc2)c(NC(=O)C2CCCO2)c1)C1CCCO1` (stereo not given), the inhibition was 9%.
In the case of `O=C1/C(=C\c2ccc(-c3ccccc3[N+](=O)[O-])o2)C(c2ccccc2)=NN1c1ccccc1` it was -2.3%.
`COc1cc([C@@H]2C[C@H]3CN(c4ccccc4)C(=O)[C@]34CCCN24)cc(OC)c1OC`: the inhibition was 3.7%.
Regarding `COc1cc(-c2cc(N)n(S(=O)(=O)c3ccccc3)n2)cc(OC)c1OC`, the inhibition is -2.1%.
On to `O=[N+]([O-])c1cc(Cl)c2cccnc2c1O`, for which the inhibition is 47.2%.
In the case of `Cc1cc2nc3c(=O)[nH]c(=O)[nH]c3nc2c([N+](=O)[O-])c1N` it was 53.3% (active); in that of `Cc1[nH]c(=S)sc1Cc1ccc(F)cc1`, 6.5%.
In the case of `Cc1n[nH]c(C)c1Sc1ccccc1N=Cc1cc(Cl)cc([N+](=O)[O-])c1O` it was 0.8%; in that of `Cc1ccc(N=Cc2sccc2C)cc1C`, 8.8%; in that of `CCCn1cc(S(=O)(=O)CC(=O)Nc2ccc(OC)cc2OC)c2ccccc21`, 56.6% (active).
In the case of `Cc1cc(NC(=O)CSc2nnc(C3CC3)n2-c2ccccc2)no1` it was -7.9%.
Consider `O=S(=O)(NCc1ccc(F)cc1)c1cccc(S(=O)(=O)N2CCOCC2)c1`, for which the inhibition was -0.5%.
The result for `S=C(Nc1ccc2nccnc2c1)N1CCCC1` reads 35.6%.
The result for `O=C(O)C1C(c2ccccc2)C(C(=O)Oc2ccccc2)C1c1ccccc1` (stereo not given) reads -2.4%.
As to `CC(C)CC(=O)NC(c1ccccc1Cl)c1c(O)ccc2ccccc12` (stereo not given), the inhibition is 6.9%.
The result for `CCOC(=O)c1c(C)[nH]c2c1cc(O)c1ccccc12` reads 61.2% (active); that for `CN(C)N1C(N)=C(C#N)C(c2ccsc2)C2=C1CCCC2=O` (stereo not given), 61% (active).
For `Cc1ccc(C(=O)NC(=S)Nc2cccc(NC(=O)c3ccccc3)c2)cc1[N+](=O)[O-]`, the inhibition was 0.9%.
The result for `Cc1[nH][nH]c(=O)c1C(c1c(C)[nH][nH]c1=O)c1cn(Cc2ccccc2Cl)c2ccccc12` reads 50.3% (active); that for `CCOc1cc(N2CCOCC2)c(OCC)cc1NC(=O)c1ccccc1`, 28.4%; that for `COc1ccc2c(c1)CCc1c(C(=O)NCc3ccc(F)cc3)noc1-2`, 9.9%.
With `CCN(CC)c1ccc(C=Nc2ccc(N(C)C)cc2)c(O)c1`, the inhibition is 28.1%.
For the compound `CCC(NC(=O)C1CCC1)c1ccc(C)cc1` (stereo not given), the inhibition was 3.8%.
Take `COc1ccc(OC)c(C2CC(=O)N3CN(c4ccccc4)CSC3=C2C#N)c1` (stereo not given): the inhibition is -38.7%.
The result for `O=C1CN(C(=O)COC(=O)/C=C/c2ccco2)c2ccccc2N1` reads 1.6%; that for `CN1CCc2c(C#N)c(N3CCCCC3)nc(NCc3ccccc3)c2C1`, 53% (active); that for `COc1cc(C2CC(=O)N3CN(c4ccccc4C)CSC3=C2C#N)cc(OC)c1OC` (stereo not given), 11.4%.
For the compound `COc1ccc2nc3ccccc3nc2c1NC(=O)c1ccc(Cl)cc1Cl`, the inhibition was 17.8%.
The result for `CCOC(=O)c1nc(N)c(=O)n(-c2ccc(C)cc2)n1` reads -8.9%; that for `CC(=O)NC(c1ccc(Cl)cc1)c1c(O)ccc2ccc(O)cc12` (stereo not given), 69.9% (active).
The result for `CCCC(=O)c1ccc(N2CCN(C(=O)c3ccc(Br)cc3)CC2)c(F)c1` reads -2.3%.
The result for `CC(C)C(=O)NC(c1cccc([N+](=O)[O-])c1)c1c(O)ccc2ccccc12` (stereo not given) reads 26.6%.
Consider `CCOC(=O)c1c(C)oc2c1c(C=NCc1ccccn1)c(O)c1ccccc12`, for which the inhibition is 32.6%.
As for `CC1(C)NC(=O)N(CC(O)COc2ccc(-c3ccccc3)cc2)C1=O` (stereo not given), the inhibition was -0.4%.
The result for `COc1cc(C(=O)O/N=C(\N)c2ccc([N+](=O)[O-])cc2)cc(OC)c1OC` reads 5.3%; that for `COCCCn1[nH]c2c3c(ccc2c1=O)C(=O)c1ccccc1C3=O`, 14.1%.
For the compound `CCOc1cc(N2CCOCC2)c(OCC)cc1NC(C)C(=O)N1CCC(C)CC1` (stereo not given), the inhibition was 59.1% (active).
The result for `CCOC(=O)c1c(-c2ccccc2)[nH]c2ccc(O)cc12` reads 5.9%; that for `CCOC(=O)C1=C(c2ccccc2)Nc2ncnn2C1c1cc(OC)ccc1OC` (stereo not given), 7.8%.
In the case of `COc1ccc(OC)c(NC(=O)Nc2ccccc2C)c1` it was 1.9%; in that of `Nc1nc(NCCCN2CCOCC2)nc(Nc2ccc(F)cc2)c1[N+](=O)[O-]`, -6.1%; in that of `CCOC(=O)Nc1ccc(Oc2ccccc2)cc1`, 4.8%.
The result for `Cc1oc(/N=C/c2c(O)ccc3ccccc23)c(C#N)c1C` reads 53.7% (active); that for `Cn1ccc(C(=O)OCC(=O)Nc2cccc3ccccc23)n1`, 0.8%; that for `Cc1cc(NC(=O)c2ccccc2F)n(-c2nc3ccccc3[nH]2)n1`, -1.3%.
With `CCOC(=O)c1c(-c2ccccc2)csc1NC(=S)N(CC)CC`, the inhibition was 14.7%.
The result for `COc1ccc2c(c1)C1=NN(/C(C)=C\C(C)=O)C(c3ccccc3)C1CC2` (stereo not given) reads 47.7%; that for `O=S(=O)(Nc1nc2ccccc2nc1Cl)c1ccc(Cl)cc1`, -2.7%.
In the case of `CSc1ccc(C2NC(=O)c3c(sc4c3CCN(C)C4)N2)cc1` (stereo not given) it was 17%.
The result for `Nc1nc2c(s1)COc1ccccc1-2` reads 11.1%; that for `O=C(Nc1ccccc1)C1=C[C@@H](c2ccccc2)C[C@@H](OCc2ccc(CO)cc2)O1`, 15.7%; that for `COc1cc(CN2CCN(C(=O)CC(C)C)CC2)cc(OC)c1O`, 55.5% (active).
Consider `Cc1cccc(C(=O)NC(NCCc2ccccc2)C(Cl)(Cl)Cl)c1` (stereo not given), for which the inhibition was 1.5%.
The result for `Clc1cccc(-c2ccc(C=Nc3ccc(N4CCOCC4)cc3)o2)c1` reads 33.8%; that for `COc1ccc(CC(=O)NCc2n[nH]c(=S)n2-c2ccccc2)cc1`, -0.6%.
The result for `Cc1ccc(C)c(N=Cc2ccc(-c3ccc([N+](=O)[O-])cc3)o2)c1` reads 10.6%; that for `C=CCn1c(N)c(C(=O)NCC2CCCO2)c2nc3ccccc3nc21` (stereo not given), 57% (active); that for `CCn1c(SCC(=O)Nc2cc(OC)c(OC)c(OC)c2)nnc1-c1cccs1`, 0.1%.
The result for `O=C(O)c1ccc(Cl)c(S(=O)(=O)Nc2ccccc2N2CCOCC2)c1` reads -3.7%; that for `COc1ccc(CCNC(=O)CCC(=O)Nc2nnc(C(C)C)s2)cc1OC`, 3.2%; that for `COc1ccccc1-c1nc2cc3ccccc3cc2nc1-c1ccccc1`, 50.6% (active).
As to `c1ccc2cc3c(NCCN4CCOCC4)ccnc3cc2c1`, the inhibition is 57% (active).
The result for `CC1(C)CC(c2nc(-c3ccccc3)cs2)CCS1` (stereo not given) reads 0.5%; that for `COc1ccc(-c2nnc(SC)o2)c(OC)c1`, 2%.
As for `O=C(c1cc(-c2ccco2)on1)N1CCOCC1`, the inhibition was 26.3%.
The result for `Cc1ccccc1C(=O)NNC(=O)C12CC3CC(CC(C3)C1)C2` reads 7%; that for `Cc1nn2c(=O)c(NC(=O)c3ccc(Cl)cc3)cnc2s1`, 0.6%.
In the case of `O=C1OC(Nc2cc(Br)cc3cccnc23)c2ccccc21` (stereo not given) it was 50.7% (active); in that of `COCCNC(=O)NC(=O)CN1CCCc2ccccc21`, 6.7%; in that of `Cc1ccc(CNC(=O)c2cc3c(-c4ccc(Cl)cc4)nn(C)c3s2)o1`, 12.8%.
The result for `CCOC(=O)c1ccc(S(=O)(=O)Nc2ccc3cn[nH]c3c2)cc1` reads 24.1%.
Take `C=CCNC1=C(Cl)C(=O)c2ccccc2C1=O`: the inhibition is 38.6%.
In the case of `Nc1c(C(=O)Nc2ccccc2)sc2nc(-c3ccco3)ccc12` it was 15.1%; in that of `CC(C)CC(=O)OCc1cn(-c2ccccc2)nn1`, -8.7%; in that of `CN(C)N1C(N)=C(C#N)C(c2cccnc2)C2=C1CC(C)(C)CC2=O` (stereo not given), 8.6%.
In the case of `CSc1ccccc1NC(=O)COc1ccc(Cl)cc1` it was 3.4%; in that of `COc1cc(CN2CCC(C(=O)N3CCN(c4ccccc4F)CC3)CC2)cc(OC)c1OC`, 9.1%.
